Source: PubChem BioAssay (National Center for Advancing Translational Sciences (NCATS))
Shown are actives, neighbours in structure and some others; about 6.7% of the full set was active somewhere.
PINK1 modulator = PINK1 expression modulation | PINK1 immunofluorescence, high-content cytometry, 24 h | Potency, µM (highest dose often 76.6 µM), for inactives: at the highest dose activation (PINK1 increase), hits mostly activators | 410,000 compounds, 0.2% hits; active = well fitted activation curve with a large enough effect; inconclusive = small, poorly fitted or top-dose-only effect; cell line not stated here; note: % of control where 0% means no effect; nearly all actives have a fitted effect of over 65% in size
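Cells are seeded, rested 12 hours, then given compound at five concentrations or DMSO for 24 hours. After fixation, blocking and antibody staining, PINK1 amount and mitochondrial localization are scored; CCCP serves as control.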
KB-V1 MDR tox = KB-V1 MDR subline cytotoxicity. KB-V1 MDR cells viability, CellTiter-Glo, 72 h. Potency, µM (series often up to 46.1 µM), most hits filed as cytotoxic. 400,000 compounds, 3.4% hits. AID 1347076; note: % is set by controls: 0 for no effect and ±100 for the full control effect; nearly all actives have a fitted effect of over 60% in size
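Cytotoxicity toward P-gp-expressing KB-V1 cells was determined as loss of CellTiter-Glo luminescence after 72 h at 37 degrees C. Compounds were tested in quantitative HTS format across a concentration range, with curves fitted to normalized data.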
MCF10A rerep = DNA re-replication induction in MCF 10a cells; MCF 10A DNA re-replication, Hoechst nuclear intensity, 48 h; AID 624296; 350,000 compounds, 2.9% hits; Potency, µM (doses to about 46.1 µM), for inactives: top-dose activity, positive = re-replication, most hits filed as activators; note: % of control where 0% means no effect; nearly all actives have a fitted effect of over 50% in size
KB-3-1 cytotox = kills parental KB-3-1 adenocarcinoma cells; KB-3-1 viability, CellTiter-Glo ATP luminescence, 72 h; Potency, µM (doses to about 46.1 µM), most hits filed as cytotoxic; 400,000 compounds, 1.4% hits; AID 1347075; note: % is set by controls: 0 for no effect and ±100 for the full control effect; nearly all actives have a fitted effect of over 60% in size
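KB-3-1 cells, DMEM (no phenol red) + 10% FBS; compound by pin transfer, 72 h, 37 °C. Readout: CellTiter-Glo luminescence after 10 min. Data normalized, curve-fitted.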
SW480 rereplic = induces DNA re-replication in SW480 colon adenocarcinoma cells | Potency, µM (highest dose often 46.1 µM), for inactives: at the top dose re-replication activation, actives largely listed as activators | SW480 DNA re-replication, Hoechst DNA content imaging, 48 h | 340,000 compounds, 1.8% hits; note: % of control where 0% means no effect; nearly all actives have a fitted effect of over 55% in size
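250 cells/well; 23 nL cpd via pin tool; 48 hr, 37 C, 5% CO2; Hoechst 40 min; imager read of total nuclear intensity, ex 405/em 500-530 nm.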
* hit, by the source's call; i = inactive; ? = inconclusive; · = not tested or not shown; [ ] = dose if it differs, or a comment. Unless noted, calls come from the whole dose curve; as a rule, active = well fitted curve in the direction sought with a large enough effect; inconclusive = small, poorly fitted or top-dose-only effect, or another doubt; inactive = no such curve, though single readings can be large; an effect the other way counts as inactive or inconclusive. Potency is the fitted concentration of half-maximal effect.

SMILES	PINK1 modulator	KB-V1 MDR tox	MCF10A rerep	KB-3-1 cytotox	SW480 rereplic
Cc1csc(C)[n+]1CCC1CCCCC1	·	i	·	?	·
CC1(C)Cc2c(C#N)c(N3CCN(C(=O)c4ccccc4)CC3)nc(-c3ccco3)c2CS1	0.0%	?	13µM*	?	1.9%
CCOC(=O)N1CCC(N2C(=O)c3ccccc3C2Nc2cc(OC)c(OC)c(OC)c2)CC1 (stereo not drawn)	7.0%	i	-1.7%	i	13.0%
O=C(Nc1cc(Cl)ccc1-n1cncn1)c1ccc([N+](=O)[O-])o1	7.8%	?	?	13µM*	20.6µM*
C=CCNC(=O)/C(=C\c1ccco1)NC(=O)c1ccco1	0.1%	i	-3.2%	i	-0.1%
COc1cccc(/C=C(\C#N)c2nc3ccccc3c(=O)[nH]2)c1OC	0.7%	i	·	i	·
CCOC(=O)N1CCN(C(=O)c2cc3sccc3n2C)CC1	-3.0%[38.3 µM]	13µM*	1.3%	i	-5.0%
Cc1c(-c2ccc(F)cc2)nc(N)c(C#N)c1-c1ccco1	·	i	?	i	-12.9%
Cc1ccc2c(c1)S/C(=C/c1ccc[n+](CCO)c1)N2C	4.0%	i	23.2%	2.59µM*	-1.3%
COc1ccc(N2CCN(CC(=O)c3ccc(Cl)cc3)CC2)cc1	0.9%	?	18.4µM*	i	-2.3%
O=C(CCc1ccc(S(=O)(=O)NCCc2ccccc2)cc1)Nc1ccc2c(c1)OCCO2	-0.9%	20.6µM*	?	i	?
COc1cc(C(=O)N2CCN(c3ccc(C)cc3C)CC2)cc(OC)c1OC	2.6%	?	18.4µM*	2.31µM*	6.51µM*
COc1ccc(CNc2ncnc3c2[nH]c2cc(OC)c(OC)cc23)cc1	2.2%	i	?	i	21.7%
COc1ccc(-c2cc(-c3ccccc3)nc(SCC(=O)Nc3ncc(C)s3)c2C#N)cc1	1.7%	9.2µM*	23.3%	i	9.4%
CC(=O)Nc1cc(-c2cccnc2)cn2c(-c3ccc(F)cc3)cnc12	3.4%	i	·	i	·
COc1ccc(-c2cc(C(F)(F)F)nc(S(=O)(=O)CCCC(=O)Nc3cccc(O)c3)n2)cc1OC	-2.0%	i	6.51µM*	i	?
CCc1cc(C(=O)NCCN2Cc3ccccc3OC(c3ccsc3)C2)n(C)n1 (stereo not drawn)	1.1%	·	·	·	·
Cn1ncc2c(NCCc3ccccc3)nc(Cl)nc21	-1.5%	4.61µM*	10.2%	?	-2.9%
O=C1CCC[C@@H]2[C@@H](Cc3ccccc3)[C@@H](Nc3ccccc3)C[C@@H]3CCN1[C@@H]32	·	?	·	i	·
CC(C)c1ccc(Nc2nc3ccc(C(=O)c4ccccc4)cc3n3cnnc23)cc1	12.3%	?	·	i	·
CCOC(=O)C1CCN(Cc2cn3c(-c4ccc(OC)cc4)nnc3s2)CC1	-5.2%	i	·	i	·
COc1ccccc1NC(=O)Nc1nc(CC(=O)NCc2ccccn2)cs1	-3.5%	i	?	i	11.6µM*
CCCOc1nc2c(c(=O)n(C)c(=O)n2C)n1Cc1cccc2ccccc12	0.8%[38.3 µM]	5.8µM*	17.6%	i	9.7%
Cc1ccc2c(c1)C(=O)N1[C@H]3c4cc(C)ccc4OC[C@@H]3[C@H](c3ccccc3)[C@]1(C)C(=O)N2	7.2%	?	5.8µM*	?	?
CCCCn1cnc2cc(NC(=O)c3cc(OC)c(OC)c(OC)c3)ccc21	0.1%	·	·	·	·
SMILES	PINK1 modulator	KB-V1 MDR tox	MCF10A rerep	KB-3-1 cytotox	SW480 rereplic
O=C1CSC(=S)N1/N=C/C=C/c1ccccc1	-1.4%	i	0.4%	i	-396.5%
CC(=NNC(=S)Nc1ccccc1)c1ccccn1	-1.6%	?	·	?	·
COc1ccc2c(c1OC)OCC(c1ccc(OC)c(OC)c1OC)C2 (stereo not drawn)	0.2%	·	·	·	·
CN(CC(=O)Nc1ccc(Cl)c(C(F)(F)F)c1)C(=O)c1ccc(S(=O)(=O)N2CCOCC2)cc1	8.6%	?	5.8µM*	8.2µM*	?
CCOC(=O)N1CCN(c2nc(-c3ccccc3)c3ccccc3n2)CC1	14.5%	i	8.2µM*	i	16.4µM*
N/N=C1\CCCc2c1[nH]c1ccc([N+](=O)[O-])cc21	2.1%	4.61µM*	-13.9%	?	?
CCCn1c(SCC(=O)Nc2nc3c(s2)CCCC3)nc2c1c(=O)n(C)c(=O)n2C	·	i	6.0%	i	-15.9%
Cn1c(=O)c2c(nc(SCCN3CCCCC3)n2C)n(C)c1=O	-0.6%	i	1.5%	i	-4.5%
Cc1ccccc1N1CCN(c2ncnc3c2cnn3Cc2ccc(Cl)cc2)CC1	0.4%	?	3.5%	18.4µM*	16.9%
O=C1c2cccc(OCC(=O)N3CCCc4ccccc43)c2CCN1Cc1ccc(F)cc1	-1.8%	9.2µM*	14.6µM*	?	10.3%
CCOC(=O)/C=C(C)\C=C\c1c[nH]c2ccccc12	1.4%	i	1.9%	i	-2.5%
CCc1nc2c(OCCOc3ccc(F)cc3)cccn2c1N(C=O)Cc1ccc(OC)cc1	0.5%	18.4µM*	·	i	·
O=C(CSc1ncn[nH]1)Nc1ccccc1Sc1ccccc1	-4.9%[38.3 µM]	14.6µM*	19.6%	i	0.2%
COCCNC(=S)Nc1ccc2nc(N3CCOCC3)cc(C)c2c1	-0.2%	i	-8.5%	i	-1.7%
CCCCCCCCCCOC(=O)Cn1c(COc2ccccc2C)[n+](C)c2ccccc21	-0.3%	i	?	?	?
COc1ccc(CN2CCC[C@]3(N[C@H](c4ccc(C(F)(F)F)cc4)[C@@H]4C(=O)N(Cc5ccccc5)C(=O)[C@@H]43)C2=O)cc1	0.2%	i	·	i	·
COc1ccc(-c2csc(NC(=S)NC(=O)c3ccc4ccccc4c3)n2)cc1OC	-0.8%	?	?	?	14.6µM*
CCSC1=N/C(=C\c2ccccc2)C(=O)N1	?	i	7.4%	i	1.2%
O=C(CSc1nnnn1-c1ccccc1)N1CCc2ccccc2C1	-0.3%[38.3 µM]	14.6µM*	20.9%	i	-4.0%
Cc1cc(=O)[nH]c2c(C)c(N)ccc12	-3.0%	i	-3.1%	i	-8.1%
CCOC(=O)c1ccc(NC(=O)C(CC)Sc2nnc3c4ccccc4n(C)c3n2)cc1 (stereo not drawn)	0.6%	·	·	·	·
COc1cc(Cl)ccc1OCc1cc(C(=O)N2C[C@H]3CC[C@H]2C3)no1	-2.0%	i	1.1%	i	-4.3%
COc1ccc(NC(=O)CS(=O)CC(=O)Nc2ccc(OC)c(OC)c2)cc1 (stereo not drawn)	6.2%[38.3 µM]	i	0.1%	i	-4.7%
CCCc1nc2c(s1)CCc1onc(-c3ccc(OC)cc3)c1-2	9.1%	i	8.2µM*	i	-1.5%
CC(=O)Nc1ccc(NC(=O)c2ccc3c(c2)NC(=O)c2ccccc2S3)cc1	2.3%	?	·	i	·
